Source: PubChem BioAssay (NCATS)
Where “and” joins values, the source holds several entries; their conditions need not be identical. Identical values can stand only once. Results filed as inconclusive are left out. Calls of active or inactive are those of the source. Unless noted, the call rests on the fitted dose curve; in most records, active means well fitted curve in the direction sought with a large enough effect; inconclusive means small, poorly fitted or top-dose-only effect, or another doubt; inactive means no such curve, though single readings can be large; an effect the other way counts as inactive or inconclusive.

Tests used:
[1] = target: Mitogen-activated protein kinase 10 (Mus musculus) (UniProt Q61831); experiment: JNK3 AlphaScreen Assay (AID 530; active means well fitted curve in either direction with a large enough effect, not every such curve was filed as active;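 further: kinase came from lysate of stimulated human HepG2 cells; signal reports phosphorylation of biotinylated GST-cJun 1-79 at Ser73 with 10 µM ATP; on the % scale 0 is the no-effect control and ±100 the full control effect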)
Procedure, shortened: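 qHTS format: compounds tested as titrations against IL-1beta/TNF-alpha-activated HepG2 lysate JNK3 with biotin-GST-cJun substrate and 10 uM ATP at room temperature. Loss of anti-phospho-cJun AlphaScreen signal indicates inhibition.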

[2] = Cell Viability - N2a (AID 540); conditions: N2a mouse neuroblastoma cell viability; activity change, negative = cytotoxicity: at 92.2 µM (top of the series); further: nearly all actives have a fitted effect of over 45% in size; further: potency means the concentration at half of the fitted maximal effect;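 on activity change, negative = cytotoxicity: plate controls were DMSO alone for no effect and tamoxifen control for full effect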
Procedure, shortened: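 Mouse neuroblastoma N2a cells (1500/well) were preincubated 5 hr at 37 °C, then exposed to compounds for 40 hr at 37 °C in complete medium. Viability was read as intracellular ATP by CellTiter-Glo luminescence; AC50 from Hill fits.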

[3] = Cell Viability - HUV-EC-C (AID 542); further: nearly all actives have a fitted effect of over 35% in size; further: potency means the concentration at half of the fitted maximal effect; on activity change, negative = cytotoxicity: on the % scale 0 is the no-effect control and ±100 the full control effect
Procedure, shortened: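 HUV-EC-C normal human vascular endothelial cells, 1000 cells/well, pre-incubated 5 hr at 37 °C, then exposed to compounds for 40 hr at 37 °C in complete medium. Viability measured as intracellular ATP by CellTiter-Glo luminescence; AC50 from Hill fits.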

[4] = Cell Viability - H-4-II-E (AID 543); further: nearly all actives have a fitted effect of over 35% in size; further: potency means the concentration at half of the fitted maximal effect
Procedure, shortened: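 Rat hepatoma H-4-II-E cells (1500/well) were plated, incubated 5 hr at 37 °C, then exposed to compounds for 40 hr at 37 °C. Cellular ATP was read by CellTiter-Glo luminescence; AC50 came from Hill-equation fits of concentration-response data.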

[5] = Cell Viability - SH-SY5Y (AID 544); further: nearly all actives have a fitted effect of over 55% in size; further: potency means the concentration at half of the fitted maximal effect
Procedure, shortened: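 Human neuroblastoma SH-SY5Y cells (1500/well) in complete medium were exposed to compounds for 40 hr at 37 °C; intracellular ATP was then quantified by CellTiter-Glo luminescence after 20 min at room temperature. AC50 came from Hill-equation concentration-response fits.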

[6] = Cell Viability - Renal Proximal Tubule (AID 545); further: nearly all actives have a fitted effect of over 40% in size; further: potency means the concentration at half of the fitted maximal effect;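 on activity change, negative = cytotoxicity: 0% = DMSO only and -100% = 100 µM tamoxifen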
Procedure, shortened: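 Rat renal proximal tubule primary cells, 1000/well, exposed to compounds for 40 hr at 37 °C in complete medium; cellular ATP read by CellTiter-Glo luminescence. AC50 from concentration-response fitted with standard Hill equation.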

[7] = Cell Viability - Mesenchymal (AID 546);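 further: cells exposed to compound for 40 hours before reading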; further: potency means the concentration at half of the fitted maximal effect;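 on activity change, negative = cytotoxicity: 0% = DMSO only and -100% = 100 µM tamoxifen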
Procedure, shortened: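 Human kidney mesenchymal cells from normal renal glomeruli, 1000 cells/well, rested 5 hr at 37 °C, then treated 40 hr at 37 °C in complete medium. Cellular ATP read by CellTiter-Glo luminescence; AC50 from Hill-equation fits.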

[8] = Cellular Toxicity (caspase-3) Jurkat (AID 655);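 further: cells exposed to compound for 16 h at 37 °C before reading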
Procedure, shortened: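 Jurkat cells (5000/well) in complete medium exposed 16 h at 37 C; caspase-3/7 activity read by Caspase-Glo luminescence after 20 min at room temperature. Normalized to DMSO and 100 uM tamoxifen; AC50 from Hill fits.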

[9] = Cellular Toxicity (caspase-3) HUV-EC-C (AID 656);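 further: 0% = DMSO basal and 100% = 100 µM tamoxifen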
Procedure, shortened: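 HUV-EC-C cells (1000/well) in complete medium, compound-treated 16 h at 37 °C; caspase-3/7 activity read by Caspase-Glo 3/7 luminescence. Normalized to DMSO (basal) and 100 uM tamoxifen (100%); AC50 from Hill-equation concentration-response fits.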

[10] = Cellular Toxicity (caspase-3) SHSY5Y (AID 657)
Procedure, shortened: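 SH-SY5Y human neuroblastoma cells, 1500/well, exposed to compound for 16 hours at 37 °C in complete medium. Caspase-3/7 activity read by Caspase-Glo luminescence after 1 hr at room temperature, normalized to DMSO and 10 uM staurosporine; AC50 from Hill fit.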

[11] = Cellular Toxicity (caspase-3) MRC-5 (AID 659);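 further: 0% = DMSO basal and 100% = 10 µM staurosporine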
Procedure, shortened: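 MRC-5 human normal lung fibroblasts, 1500 cells/well, treated 16 h at 37 °C in complete medium. Caspase 3/7 measured by Caspase-Glo luminescence after 1 h at room temperature. Normalized to DMSO and 10 uM staurosporine; AC50 from Hill fit.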

[12] = Cellular Toxicity (caspase-3) Mesangial (AID 660)
Procedure, shortened: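 Human renal glomerular mesangial cells (1000/well) were treated with compounds for 16 h at 37 °C in complete medium, then caspase 3/7 activity was read by Caspase-Glo luminescence. Data were normalized to DMSO and 100 uM tamoxifen; AC50 from Hill fits.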

[13] = Cellular Toxicity (caspase-3) SK-N-SH (AID 661);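 further: 0% = DMSO basal and 100% = 10 µM staurosporine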
Procedure, shortened: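 SK-N-SH human neuroblastoma cells (1500/well) were treated with compounds for 16 hr at 37 °C in complete medium; caspase 3/7 activity was read by Caspase-Glo luminescence. AC50 came from Hill fits of data normalized to DMSO and 10 uM staurosporine.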

[14] = Cellular Toxicity (caspase-3) H-4-II-E (AID 663);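 further: cells exposed to compound for 16 hr before readout; 0% = DMSO basal and 100% = 100 µM tamoxifen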
Procedure, shortened: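 Rat hepatoma H-4-II-E cells (1500/well) plated 5 hr, then exposed to compound titrations for 16 hr at 37 °C. Caspase-Glo 3/7 luminescence read after 20 min at RT; data normalized to DMSO and 100 uM tamoxifen, AC50 from Hill fits.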

[15] = Cellular Toxicity (caspase-3) Hek293 (AID 664);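 further: cells exposed to compound for 16 h at 37 °C before readout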
Procedure, shortened: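 HEK293 cells were exposed to compounds in complete medium for 16 hr at 37 °C, then caspase-3/7 activity was read by Caspase-Glo 3/7 luminescence after 20 min at room temperature. Data normalized to DMSO and 100 uM tamoxifen; AC50 from Hill fits.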

[16] = Cellular Toxicity (caspase-3) N2a (AID 665);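 further: compound exposure lasted 16 h at 37 °C before readout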
Procedure, shortened: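 Mouse N2a neuroblastoma cells (1500/well) were treated with compounds for 16 h at 37 °C, then caspase-3/7 activity was read by Caspase-Glo luminescence after 1 h at room temperature. Data were normalized to DMSO and 10 uM staurosporine; AC50 from Hill fits.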

[17] = Cellular Toxicity (caspase-3) NIH 3T3 (AID 666);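 further: caspase signal read after 16 h compound exposure; 0% = DMSO basal and 100% = 100 µM tamoxifen stimulation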
Procedure, shortened: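 Mouse NIH 3T3 fibroblasts (1000 cells/well) were treated with compound for 16 hr at 37°C in complete medium; caspase-3/7 activity was read by Caspase-Glo luminescence. Normalized to DMSO and 100 uM tamoxifen; AC50 from Hill fits.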

[18] = target: Glucocorticoid receptor (Homo sapiens) (UniProt P04150); experiment: GR-GFP Redistribution (AID 450;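 active means compounds whose dose series gives a full or clear partial fitted curve of increased nuclear translocation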; further: potency means the concentration at half of the fitted maximal effect); conditions: U2OS GR-GFP nuclear translocation, laser cytometry, 2 h
Sequence of Glucocorticoid receptor (Homo sapiens) (P04150 whole entry, looked up, the tested form may be a part): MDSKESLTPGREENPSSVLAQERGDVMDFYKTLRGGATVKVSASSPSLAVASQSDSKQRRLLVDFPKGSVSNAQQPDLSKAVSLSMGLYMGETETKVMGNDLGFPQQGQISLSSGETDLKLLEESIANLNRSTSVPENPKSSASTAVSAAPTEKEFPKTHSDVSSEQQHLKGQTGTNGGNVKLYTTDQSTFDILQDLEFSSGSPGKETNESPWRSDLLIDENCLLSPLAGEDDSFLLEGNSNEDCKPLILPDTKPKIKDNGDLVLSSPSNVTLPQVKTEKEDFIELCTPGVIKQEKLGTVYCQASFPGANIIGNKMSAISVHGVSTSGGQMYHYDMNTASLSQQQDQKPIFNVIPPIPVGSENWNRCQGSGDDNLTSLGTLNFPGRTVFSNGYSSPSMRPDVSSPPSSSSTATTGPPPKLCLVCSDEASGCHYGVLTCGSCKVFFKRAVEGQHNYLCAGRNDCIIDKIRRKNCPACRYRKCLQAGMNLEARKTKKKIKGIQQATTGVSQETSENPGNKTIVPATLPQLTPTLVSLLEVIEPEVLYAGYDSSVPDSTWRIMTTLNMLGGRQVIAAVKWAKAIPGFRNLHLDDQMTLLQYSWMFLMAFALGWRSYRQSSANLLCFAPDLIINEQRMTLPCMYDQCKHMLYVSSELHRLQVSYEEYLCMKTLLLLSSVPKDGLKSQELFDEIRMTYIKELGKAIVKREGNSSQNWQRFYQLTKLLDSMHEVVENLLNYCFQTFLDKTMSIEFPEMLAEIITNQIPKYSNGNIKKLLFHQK

[19] = target: Glucocorticoid receptor (Homo sapiens) (UniProt P04150); experiment: GR-EFC Redistribution (AID 451; calls by dose curve; further: potency means the concentration at half of the fitted maximal effect); conditions: CHO-K1 GR-EFC translocation, beta-gal luminescence, 2 h
Procedure, shortened: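 CHO-K1 cells expressing nuclear EA and GR-ED fragments of b-gal; compounds titrated up to 46 uM final, 2 h at 37 C. GR nuclear translocation read as complemented b-gal luminescence after 1 h RT detection.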

[20] = target: 3',5'-cyclic-AMP phosphodiesterase 4B (Homo sapiens) (UniProt Q07343); experiment: qHTS Assay for Inhibitors of PDE-IV (AID 607; active means well fitted activation curve with a large enough effect in the main read-out, with a control signal flat, not every such curve was filed as active; further: % of control where 0% means no effect)
Sequence of 3',5'-cyclic-AMP phosphodiesterase 4B (Homo sapiens) (Q07343 whole entry, looked up): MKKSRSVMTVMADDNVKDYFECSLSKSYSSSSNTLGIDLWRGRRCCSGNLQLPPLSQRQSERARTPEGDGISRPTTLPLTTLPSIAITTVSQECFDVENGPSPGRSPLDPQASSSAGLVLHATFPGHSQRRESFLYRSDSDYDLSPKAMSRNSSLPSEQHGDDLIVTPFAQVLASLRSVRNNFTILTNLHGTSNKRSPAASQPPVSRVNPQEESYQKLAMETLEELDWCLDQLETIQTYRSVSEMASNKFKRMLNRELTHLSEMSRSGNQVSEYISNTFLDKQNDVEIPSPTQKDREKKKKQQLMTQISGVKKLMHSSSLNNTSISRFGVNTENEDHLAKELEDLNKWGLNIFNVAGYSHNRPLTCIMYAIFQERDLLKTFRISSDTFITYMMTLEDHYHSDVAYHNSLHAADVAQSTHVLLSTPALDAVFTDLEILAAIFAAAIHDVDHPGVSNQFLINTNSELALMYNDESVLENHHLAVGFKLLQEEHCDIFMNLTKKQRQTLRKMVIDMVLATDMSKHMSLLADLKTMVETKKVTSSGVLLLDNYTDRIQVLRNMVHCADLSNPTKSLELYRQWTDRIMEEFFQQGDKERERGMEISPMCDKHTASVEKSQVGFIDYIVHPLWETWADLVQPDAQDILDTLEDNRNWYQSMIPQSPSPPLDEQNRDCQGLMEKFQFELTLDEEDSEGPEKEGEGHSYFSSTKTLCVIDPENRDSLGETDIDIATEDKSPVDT
Procedure, shortened: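 The readout is membrane depolarisation from a cAMP-sensing CNG channel, detected with a potential dye at ex 535/em 590. Cells were HEK293-derived (endogenous PDE-IV) at 1000 cells/well, titrated up to 22.9 uM final.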

O=C(O)C(Cl)Cl
inactive: outcome [1] | activity change, negative = cytotoxicity [2] 2.37% | Potency [3] | Potency [4] | Potency [5] | Potency [6] | Potency [7] | outcome [8] | outcome [9] | outcome [10] | outcome [11] | outcome [12] | outcome [13] | outcome [14] | outcome [15] | outcome [16] | outcome [17]

CCOC(=O)c1cncn1[C@H](C)c1ccccc1
inactive: Potency [18] > 46 µM | Potency [19] > 46 µM | outcome [1] | Potency [20]

CC(=O)[O][Hg][c]1ccccc1
active: Potency [2] 10 µM | Potency [3] 1.26 µM | Potency [4] 2 µM | Potency [5] 0.126 µM | Potency [6] 0.631 µM | Potency [7] 2 µM
inactive: outcome [1] | outcome [9] | outcome [10] | outcome [11] | outcome [12] | outcome [13] | outcome [14] | outcome [15] | outcome [16] | outcome [17]

CCOP(=O)(NC(C)C)Oc1ccc(SC)c(C)c1 (stereo not given)
inactive: outcome [1] | activity change, negative = cytotoxicity [2] -29.1% | Potency [3] | Potency [4] | Potency [6] | Potency [7] | outcome [8] | outcome [9] | outcome [10] | outcome [11] | outcome [12] | outcome [13] | outcome [14] | outcome [15] | outcome [16] | outcome [17]
active: Potency [5] 12.6 µM

O=[N+]([O-])c1cc([N+](=O)[O-])c2ccccc2c1
inactive: activity change, negative = cytotoxicity [2] -22.1% | Potency [3] | Potency [5] | Potency [6] | Potency [7] | outcome [8] | outcome [9] | outcome [10] | outcome [11] | outcome [12] | outcome [13] | outcome [14] | outcome [15] | outcome [16] | outcome [17]

CC(C)(O)C(=O)Nc1ccc([N+](=O)[O-])c(C(F)(F)F)c1
inactive: outcome [1] | Potency [3] | Potency [5] | Potency [6] | Potency [7] | outcome [8] | outcome [9] | outcome [10] | outcome [11] | outcome [12] | outcome [13] | outcome [14] | outcome [15] | outcome [16] | outcome [17]
active: activity change, negative = cytotoxicity [2] -95.6%

C[C@]12N[C@H](Cc3ccccc31)c1ccccc12
inactive: outcome [1] | Potency [20]

CCOCCOC(C)=O
inactive: outcome [1] | activity change, negative = cytotoxicity [2] -15.1% | Potency [3] | Potency [4] | Potency [5] | Potency [6] | Potency [7] | outcome [8] | outcome [9] | outcome [10] | outcome [11] | outcome [12] | outcome [13] | outcome [14] | outcome [15] | outcome [16] | outcome [17]

C1CCC(NC2CCCCC2)CC1
inactive: outcome [1] | activity change, negative = cytotoxicity [2] 3.55% and 8.48% | Potency [3] | Potency [4] | Potency [5] | Potency [6] | Potency [7] | outcome [8] | outcome [9] | outcome [10] | outcome [11] | outcome [12] | outcome [13] | outcome [14] | outcome [15] | outcome [16] | outcome [17]

CCCCOC(=O)c1ccccc1C(=O)OCc1ccccc1
inactive: activity change, negative = cytotoxicity [2] -9.01% | Potency [3] | Potency [4] | Potency [5] | Potency [6] | Potency [7] | outcome [8] | outcome [9] | outcome [10] | outcome [11] | outcome [12] | outcome [13] | outcome [14] | outcome [15] | outcome [16] | outcome [17]

Nc1ccc(Sc2ccc(N)cc2)cc1
inactive: outcome [1] | activity change, negative = cytotoxicity [2] -14% | Potency [3] | Potency [5] | Potency [6] | Potency [7] | outcome [8] | outcome [9] | outcome [10] | outcome [11] | outcome [12] | outcome [13] | outcome [14] | outcome [15] | outcome [16] | outcome [17]

OCCCBr
inactive: outcome [1] | activity change, negative = cytotoxicity [2] 9.77% | Potency [3] | Potency [4] | Potency [5] | Potency [6] | Potency [7] | outcome [8] | outcome [9] | outcome [10] | outcome [11] | outcome [12] | outcome [13] | outcome [14] | outcome [15] | outcome [16] | outcome [17]

CCCCCCCCc1ccc(O)cc1
inactive: outcome [1] | activity change, negative = cytotoxicity [2] -16.1% | Potency [3] | Potency [4] | Potency [5] | Potency [6] | Potency [7] | outcome [8] | outcome [9] | outcome [10] | outcome [11] | outcome [12] | outcome [13] | outcome [14] | outcome [15] | outcome [16] | outcome [17]

Nc1ccc(Cl)cc1
inactive: outcome [1] | activity change, negative = cytotoxicity [2] -1.41% | Potency [3] | Potency [4] | Potency [5] | Potency [6] | Potency [7] | outcome [8] | outcome [9] | outcome [10] | outcome [11] | outcome [12] | outcome [13] | outcome [14] | outcome [15] | outcome [16] | outcome [17]

CCCN1CCO[C@@H]2c3cc(O)ccc3OC[C@@H]21
inactive: Potency [19] > 46 µM | outcome [1] | Potency [20]

CN(C)NC(=O)CCC(=O)O
inactive: outcome [1] | activity change, negative = cytotoxicity [2] -4.24% | Potency [3] | Potency [4] | Potency [5] | Potency [6] | Potency [7] | outcome [8] | outcome [9] | outcome [10] | outcome [11] | outcome [12] | outcome [13] | outcome [14] | outcome [15] | outcome [16] | outcome [17]

Cn1cnc(CCN)c1
inactive: Potency [18] > 46 µM | Potency [19] > 46 µM | outcome [1] | Potency [20]

Cc1cc(O)ccc1Cl
inactive: outcome [1] | activity change, negative = cytotoxicity [2] -7.18% | Potency [3] | Potency [4] | Potency [5] | Potency [6] | Potency [7] | outcome [8] | outcome [9] | outcome [10] | outcome [11] | outcome [12] | outcome [13] | outcome [14] | outcome [15] | outcome [16] | outcome [17]

O=[N+]([O-])c1c2ccccc2cc2ccccc12
inactive: outcome [1] | activity change, negative = cytotoxicity [2] -0.277% | Potency [3] | Potency [4] | Potency [6] | Potency [7] | outcome [8] | outcome [9] | outcome [10] | outcome [11] | outcome [12] | outcome [13] | outcome [14] | outcome [15] | outcome [16] | outcome [17]

c1cc2ccc3cccc4ccc(c1)c2c34
inactive: activity change, negative = cytotoxicity [2] 2.91% | Potency [3] | Potency [4] | Potency [5] | Potency [6] | Potency [7] | outcome [8] | outcome [9] | outcome [10] | outcome [11] | outcome [12] | outcome [13] | outcome [14] | outcome [15] | outcome [16] | outcome [17]

COc1ccc2c(c[n+](C)c3c4cc5c(cc4ccc23)OCO5)c1OC
inactive: Potency [19] > 46 µM | outcome [1] | Potency [20]
